In publication PMC5700166:

target: T1, GST-Nv-NF-kB (Ser allele) (Nematostella vectensis, UniProt A7UNT2 2-411); assay: protein-binding microarray (PBM); PBM: ~300 nM protein, 6 mM HEPES pH 7.8, 80 mM KCl, 0.5 mM EDTA, 0.5 mM EGTA, 6% glycerol, 35 ng/ul poly-dIdC, 1% milk, 1 h, room temperature; Ap Aiptasia and Nv Nematostella (sea anemones) / Co Capsaspora / Aq Amphimedon (sponge) / Dm Drosophila / Hu human; RHD is the Rel homology domain; high values mean tight binding; conditions: dsDNA, one strand shown
T1 sequence: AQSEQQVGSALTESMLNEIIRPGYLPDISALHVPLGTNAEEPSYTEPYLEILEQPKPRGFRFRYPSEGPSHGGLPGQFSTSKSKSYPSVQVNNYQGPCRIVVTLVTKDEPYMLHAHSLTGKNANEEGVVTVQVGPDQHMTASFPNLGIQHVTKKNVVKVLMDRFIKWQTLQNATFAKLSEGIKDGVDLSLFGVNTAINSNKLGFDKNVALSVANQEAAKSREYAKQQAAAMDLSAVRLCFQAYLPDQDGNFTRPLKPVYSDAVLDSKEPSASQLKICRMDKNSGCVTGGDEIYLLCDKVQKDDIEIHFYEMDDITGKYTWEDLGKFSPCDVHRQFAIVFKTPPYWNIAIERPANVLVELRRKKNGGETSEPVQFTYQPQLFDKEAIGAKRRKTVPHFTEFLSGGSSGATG

Row | Sequence | binding signal
1 | CCGATTAACATCATAGTCCCATGTGATGTTAATCGGGTCTTGATTCGCTTGACGCTGCTG | 1.82 z-score
2 | CCGATTAACATCAGGGGCTGTACTGATGTTAATCGGGTCTTGATTCGCTTGACGCTGCTG | 2.32 z-score
3 | CCGATTAACATCATGGTGGGAAATGATGTTAATCGGGTCTTGATTCGCTTGACGCTGCTG | 2.25 z-score
4 | CCGATTAACATCATCAGGGAAAATGATGTTAATCGGGTCTTGATTCGCTTGACGCTGCTG | 5.74 z-score
5 | CCGATTAACATCAAAAATTTACCTGATGTTAATCGGGTCTTGATTCGCTTGACGCTGCTG | 6.08 z-score
6 | CCGATTAACATCAGGGCAGCCCCTGATGTTAATCGGGTCTTGATTCGCTTGACGCTGCTG | 2.79 z-score
7 | CCGATTAACATCAGGGATTCTCATGATGTTAATCGGGTCTTGATTCGCTTGACGCTGCTG | 1.71 z-score
8 | CCGATTAACATCAGATCTTCCCCTGATGTTAATCGGGTCTTGATTCGCTTGACGCTGCTG | 6.54 z-score
9 | CCGATTAACATCAGAACTTTCCCTGATGTTAATCGGGTCTTGATTCGCTTGACGCTGCTG | 5.58 z-score
10 | CCGATTAACATCAACCACCCCCCTGATGTTAATCGGGTCTTGATTCGCTTGACGCTGCTG | 3.31 z-score
11 | CCGATTAACATCAACCCCCGGCTTGATGTTAATCGGGTCTTGATTCGCTTGACGCTGCTG | 2.23 z-score
12 | CCGATTAACATCAGGTACTTCCATGATGTTAATCGGGTCTTGATTCGCTTGACGCTGCTG | 5.91 z-score
13 | CCGATTAACATCAACTCGGGAAATGATGTTAATCGGGTCTTGATTCGCTTGACGCTGCTG | 2.66 z-score
14 | CCGATTAACATCAGGGGGCGCACTGATGTTAATCGGGTCTTGATTCGCTTGACGCTGCTG | 2.76 z-score
15 | CCGATTAACATCAAAAAAATTTCTGATGTTAATCGGGTCTTGATTCGCTTGACGCTGCTG | 1.35 z-score
16 | CCGATTAACATCAGGGATTCACCTGATGTTAATCGGGTCTTGATTCGCTTGACGCTGCTG | 4.26 z-score
17 | CCGATTAACATCAGAAATTACCATGATGTTAATCGGGTCTTGATTCGCTTGACGCTGCTG | 3.08 z-score
18 | CCGATTAACATCAGGCAATTCCCTGATGTTAATCGGGTCTTGATTCGCTTGACGCTGCTG | 3.97 z-score
19 | CCGATTAACATCAGGAATGTACCTGATGTTAATCGGGTCTTGATTCGCTTGACGCTGCTG | 3.2 z-score
20 | CCGATTAACATCAGGAAGACCCCTGATGTTAATCGGGTCTTGATTCGCTTGACGCTGCTG | 1.11 z-score

Row | Sequence | binding signal
21 | CCGATTAACATCAGAAATCTCCCTGATGTTAATCGGGTCTTGATTCGCTTGACGCTGCTG | 4.16 z-score
22 | CCGATTAACATCAACATGGGAAATGATGTTAATCGGGTCTTGATTCGCTTGACGCTGCTG | 2.18 z-score
23 | CCGATTAACATCACGTTATTCCCTGATGTTAATCGGGTCTTGATTCGCTTGACGCTGCTG | 3.53 z-score
24 | CCGATTAACATCAGGCACCCCCCTGATGTTAATCGGGTCTTGATTCGCTTGACGCTGCTG | 3.18 z-score
25 | CCGATTAACATCAAGGGAATACCTGATGTTAATCGGGTCTTGATTCGCTTGACGCTGCTG | 4.14 z-score
26 | CCGATTAACATCAGGGAAAGAAATGATGTTAATCGGGTCTTGATTCGCTTGACGCTGCTG | 3.86 z-score
27 | CCGATTAACATCAACACCCCCCCTGATGTTAATCGGGTCTTGATTCGCTTGACGCTGCTG | 3.82 z-score
28 | CCGATTAACATCAATTTTTCCCATGATGTTAATCGGGTCTTGATTCGCTTGACGCTGCTG | 5.77 z-score
29 | CCGATTAACATCAACTAATTCCCTGATGTTAATCGGGTCTTGATTCGCTTGACGCTGCTG | 4.35 z-score
30 | CCGATTAACATCAGGGGAGAACCTGATGTTAATCGGGTCTTGATTCGCTTGACGCTGCTG | 5.63 z-score
31 | CCGATTAACATCAGGAACCCCCATGATGTTAATCGGGTCTTGATTCGCTTGACGCTGCTG | 4.62 z-score
32 | CCGATTAACATCAGGAATATTCCTGATGTTAATCGGGTCTTGATTCGCTTGACGCTGCTG | 1.09 z-score
33 | CCGATTAACATCAGGGAAAGTAATGATGTTAATCGGGTCTTGATTCGCTTGACGCTGCTG | 5.14 z-score
34 | CCGATTAACATCACAAATGGGAATGATGTTAATCGGGTCTTGATTCGCTTGACGCTGCTG | 1.63 z-score
35 | CCGATTAACATCAGGAATTTACCTGATGTTAATCGGGTCTTGATTCGCTTGACGCTGCTG | 4.26 z-score
36 | CCGATTAACATCACGGAGTCCCCTGATGTTAATCGGGTCTTGATTCGCTTGACGCTGCTG | 4.71 z-score
37 | CCGATTAACATCAAAAAAAGTCCTGATGTTAATCGGGTCTTGATTCGCTTGACGCTGCTG | 1.42 z-score
38 | CCGATTAACATCACCCAGGGAAATGATGTTAATCGGGTCTTGATTCGCTTGACGCTGCTG | 1.97 z-score
39 | CCGATTAACATCACACACCCCCCTGATGTTAATCGGGTCTTGATTCGCTTGACGCTGCTG | 3.65 z-score

target: GST-Hu-p50 (Homo sapiens, UniProt P19838 7-356); assay: as above; conditions: dsDNA, one strand shown
Sequence (P19838 7-356): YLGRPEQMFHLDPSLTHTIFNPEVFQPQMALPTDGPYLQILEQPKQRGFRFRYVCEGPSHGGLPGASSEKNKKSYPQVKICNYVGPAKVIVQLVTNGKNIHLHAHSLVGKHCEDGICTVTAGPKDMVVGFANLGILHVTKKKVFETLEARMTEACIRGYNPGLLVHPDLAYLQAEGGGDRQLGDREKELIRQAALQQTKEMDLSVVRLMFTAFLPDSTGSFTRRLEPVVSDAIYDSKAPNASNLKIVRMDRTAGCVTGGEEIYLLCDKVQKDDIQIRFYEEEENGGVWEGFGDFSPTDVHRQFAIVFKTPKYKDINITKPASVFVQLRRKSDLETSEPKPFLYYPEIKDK

Row | Sequence | binding signal
40 | CCGATTAACATCATAGTCCCATGTGATGTTAATCGGGTCTTGATTCGCTTGACGCTGCTG | 1.34 z-score
41 | CCGATTAACATCAGGGGCTGTACTGATGTTAATCGGGTCTTGATTCGCTTGACGCTGCTG | 3.36 z-score
42 | CCGATTAACATCATGGTGGGAAATGATGTTAATCGGGTCTTGATTCGCTTGACGCTGCTG | 2.18 z-score
43 | CCGATTAACATCATCAGGGAAAATGATGTTAATCGGGTCTTGATTCGCTTGACGCTGCTG | 2.83 z-score
44 | CCGATTAACATCAAAAATTTACCTGATGTTAATCGGGTCTTGATTCGCTTGACGCTGCTG | 3.82 z-score
45 | CCGATTAACATCAGGGCAGCCCCTGATGTTAATCGGGTCTTGATTCGCTTGACGCTGCTG | 4.31 z-score
46 | CCGATTAACATCAGGGATTCTCATGATGTTAATCGGGTCTTGATTCGCTTGACGCTGCTG | 1.91 z-score
47 | CCGATTAACATCAGATCTTCCCCTGATGTTAATCGGGTCTTGATTCGCTTGACGCTGCTG | 5.04 z-score
48 | CCGATTAACATCAGAACTTTCCCTGATGTTAATCGGGTCTTGATTCGCTTGACGCTGCTG | 4.94 z-score
49 | CCGATTAACATCAACCACCCCCCTGATGTTAATCGGGTCTTGATTCGCTTGACGCTGCTG | 4.14 z-score
50 | CCGATTAACATCAACCCCCGGCTTGATGTTAATCGGGTCTTGATTCGCTTGACGCTGCTG | 3.29 z-score
51 | CCGATTAACATCAGGTACTTCCATGATGTTAATCGGGTCTTGATTCGCTTGACGCTGCTG | 2.98 z-score
52 | CCGATTAACATCAACTCGGGAAATGATGTTAATCGGGTCTTGATTCGCTTGACGCTGCTG | 1.46 z-score
53 | CCGATTAACATCAGGGGGCGCACTGATGTTAATCGGGTCTTGATTCGCTTGACGCTGCTG | 4.11 z-score
54 | CCGATTAACATCAAAAAAATTTCTGATGTTAATCGGGTCTTGATTCGCTTGACGCTGCTG | 1.66 z-score
55 | CCGATTAACATCAGGGATTCACCTGATGTTAATCGGGTCTTGATTCGCTTGACGCTGCTG | 4.55 z-score
56 | CCGATTAACATCAGAAATTACCATGATGTTAATCGGGTCTTGATTCGCTTGACGCTGCTG | 2.24 z-score
57 | CCGATTAACATCAGGCAATTCCCTGATGTTAATCGGGTCTTGATTCGCTTGACGCTGCTG | 3.86 z-score
58 | CCGATTAACATCAGGAATGTACCTGATGTTAATCGGGTCTTGATTCGCTTGACGCTGCTG | 2.14 z-score
59 | CCGATTAACATCAGGAAGACCCCTGATGTTAATCGGGTCTTGATTCGCTTGACGCTGCTG | 3.37 z-score

Row | Sequence | binding signal
60 | CCGATTAACATCAGAAATCTCCCTGATGTTAATCGGGTCTTGATTCGCTTGACGCTGCTG | 4.42 z-score
61 | CCGATTAACATCAACATGGGAAATGATGTTAATCGGGTCTTGATTCGCTTGACGCTGCTG | 1.56 z-score
62 | CCGATTAACATCACGTTATTCCCTGATGTTAATCGGGTCTTGATTCGCTTGACGCTGCTG | 1.05 z-score
63 | CCGATTAACATCAGGCACCCCCCTGATGTTAATCGGGTCTTGATTCGCTTGACGCTGCTG | 4.38 z-score
64 | CCGATTAACATCAAGGGAATACCTGATGTTAATCGGGTCTTGATTCGCTTGACGCTGCTG | 2.34 z-score
65 | CCGATTAACATCAGGGAAAGAAATGATGTTAATCGGGTCTTGATTCGCTTGACGCTGCTG | 2.62 z-score
66 | CCGATTAACATCAACACCCCCCCTGATGTTAATCGGGTCTTGATTCGCTTGACGCTGCTG | 3.88 z-score
67 | CCGATTAACATCAATTTTTCCCATGATGTTAATCGGGTCTTGATTCGCTTGACGCTGCTG | 3.53 z-score
68 | CCGATTAACATCAACTAATTCCCTGATGTTAATCGGGTCTTGATTCGCTTGACGCTGCTG | 2.11 z-score
69 | CCGATTAACATCAGGGGAGAACCTGATGTTAATCGGGTCTTGATTCGCTTGACGCTGCTG | 4.26 z-score
70 | CCGATTAACATCAGGAACCCCCATGATGTTAATCGGGTCTTGATTCGCTTGACGCTGCTG | 5.23 z-score
71 | CCGATTAACATCAGGAATATTCCTGATGTTAATCGGGTCTTGATTCGCTTGACGCTGCTG | 1.36 z-score
72 | CCGATTAACATCAGGGAAAGTAATGATGTTAATCGGGTCTTGATTCGCTTGACGCTGCTG | 3.58 z-score
73 | CCGATTAACATCACAAATGGGAATGATGTTAATCGGGTCTTGATTCGCTTGACGCTGCTG | 1.06 z-score
74 | CCGATTAACATCAGGAATTTACCTGATGTTAATCGGGTCTTGATTCGCTTGACGCTGCTG | 3.27 z-score
75 | CCGATTAACATCACGGAGTCCCCTGATGTTAATCGGGTCTTGATTCGCTTGACGCTGCTG | 5.13 z-score
76 | CCGATTAACATCAAAAAAAGTCCTGATGTTAATCGGGTCTTGATTCGCTTGACGCTGCTG | 2.19 z-score
77 | CCGATTAACATCACCCAGGGAAATGATGTTAATCGGGTCTTGATTCGCTTGACGCTGCTG | 2.01 z-score
78 | CCGATTAACATCACACACCCCCCTGATGTTAATCGGGTCTTGATTCGCTTGACGCTGCTG | 3.63 z-score
